Laboratory results from PubChem BioAssay (Tox21).
Records with an inconclusive call do not appear. Where a call stands in place of a potency, no number is given. Unmarked numbers belong to inactive results. Activity calls are given as the source filed them. The call rests on the fitted dose curve; in most records, active means well fitted curve in the direction sought with a large enough effect in the repeat runs; inconclusive means weak or mixed curves; inactive means no such curve, though single readings can be large; an effect the other way counts as inactive or inconclusive.

assay: qHTS RealTime-Glo MT Cell Viability Assay in HepG2 cells - 24 hour (AID 1224867); settings: RealTime-Glo luminescence; series mostly up to 76.8 µM
Procedure, shortened: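 qHTS, HepG2, 600 cells/well, RealTime-Glo (NanoLuc + prosubstrate) added with cells; 5 h preincubation; DMSO compound addition; 37 C; luminescence at 0/8/16/24/32/40 h.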
Further: nearly all actives have a fitted effect of over 50% in size.
Potency means the concentration at half of the fitted maximal effect.

SMILES	Potency	activity change, negative = cytotoxicity
NC(=O)CI	13.9 µM (active)	–
CCOC(=O)[C@]1(c2ccccc2)Oc2ccccc2[C@@H]1N	inactive	–
CCC(Cl)CCl (centres undefined)	inactive	–
Cc1ccccc1C(=O)Nc1cccc(OC(C)C)c1	inactive	–
O=C(O)C(F)(F)C(F)(F)C(F)(F)C(F)(F)C(F)(F)C(F)(F)C(F)(F)C(F)(F)C(F)(F)F	inactive	–
CCBr	inactive	–
CCOP(=O)(OCC)SCCSCC	inactive	–
CC(=O)CCC(C)=O	inactive	–
Nc1nc(=S)[nH][nH]1	inactive	–
c1ccc(CN2CCNCC2)cc1	inactive	–
CC(C)(Cl)[N+](=O)[O-]	inactive	–
CC(=O)c1cc2c(cc1C)C(C)(C)C(C)CC2(C)C (centres undefined)	inactive	–
CCOP(=O)(OCC)Oc1ccc([N+](=O)[O-])cc1	inactive	–
COC(=O)C(Cl)C(=O)OC	inactive	–
O=C(NC(=O)c1c(F)cccc1F)Nc1ccc(OC(F)(F)C(F)OC(F)(F)F)c(Cl)c1 (centres undefined)	inactive	–
CCCCC(CC)COP(=O)(Oc1ccccc1)Oc1ccccc1 (centres undefined)	inactive	–
CC(C)N(CCC(C(N)=O)(c1ccccc1)c1ccccn1)C(C)C (centres undefined)	inactive	–

SMILES	Potency	activity change, negative = cytotoxicity
CCOP(O)OCC	inactive	–
O=C(O)CC(Cl)C(=O)O (centres undefined)	inactive	–
Nc1ccc([N+](=O)[O-])cc1[N+](=O)[O-]	inactive	–
NCC(CC(=O)O)c1ccc(Cl)cc1 (centres undefined)	–	-0.0323% [at 0.29 µM]
BrCC(Br)C1CCC(Br)C(Br)C1 (centres undefined)	inactive	–
CCC(C)(NC(=O)c1cc(Cl)c(C)c(Cl)c1)C(=O)CCl (centres undefined)	49.3 µM (active)	–
N#C/C(N)=C(/N)C#N	inactive	–
BrCCCCBr	inactive	–
Cn1sc(Cl)cc1=O	inactive	–
C=CC(=O)NCNC(=O)C=C	inactive	–
S=C=NCc1ccccc1	inactive	–
C=CCN1CC[C@]23c4c5ccc(O)c4O[C@H]2C(=O)CC[C@@]3(O)[C@H]1C5	inactive	–
COC(C)(C)CCC[C@H](C)C/C=C/C(C)=C/C(=O)OC(C)C	inactive	–
CC(C)(OO)c1ccccc1	inactive	–
CC(=O)C(C)(C)C	inactive	–
O=C(NCc1cccnc1)Nc1ccc([N+](=O)[O-])cc1	inactive	–
Cc1ccc(N)cc1C	inactive	–

assay: qHTS RealTime-Glo MT Cell Viability Assay in HEK293 cells - 32 hour (AID 1224868); settings: RealTime-Glo luminescence; series mostly up to 76.8 µM; on activity change, negative = cytotoxic: top concentration of the series differs between compounds
Procedure, shortened: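 Assay medium contained NanoLuc luciferase plus cell-permeant prosubstrate, added with HEK293 cells at 600 cells/well. After 5 h at 37 C/5% CO2 compounds were added; plates stayed at 37 C for 40 h with serial luminescence reads.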

SMILES	Potency	activity change, negative = cytotoxic
CCC(Cl)CCl (centres undefined)	inactive	–
O=C(O)C(F)(F)C(F)(F)C(F)(F)C(F)(F)C(F)(F)C(F)(F)C(F)(F)C(F)(F)C(F)(F)F	inactive	–
CCBr	inactive	–
CCOP(=O)(OCC)SCCSCC	inactive	–
CC(=O)CCC(C)=O	inactive	–
Nc1nc(=S)[nH][nH]1	inactive	–
c1ccc(CN2CCNCC2)cc1	inactive	–
CC(C)(Cl)[N+](=O)[O-]	inactive	–
CN1C[C@H](CNC(=O)OCc2ccccc2)C[C@@H]2c3cccc4c3c(cn4C)C[C@H]21	21.3 µM (active)	–
CC(=O)c1cc2c(cc1C)C(C)(C)C(C)CC2(C)C (centres undefined)	inactive	–
CCOP(=O)(OCC)Oc1ccc([N+](=O)[O-])cc1	inactive	–
COC(=O)C(Cl)C(=O)OC	inactive	–
O=C(NC(=O)c1c(F)cccc1F)Nc1ccc(OC(F)(F)C(F)OC(F)(F)F)c(Cl)c1 (centres undefined)	inactive	–
CCCCC(CC)COP(=O)(Oc1ccccc1)Oc1ccccc1 (centres undefined)	inactive	–
CC(C)N(CCC(C(N)=O)(c1ccccc1)c1ccccn1)C(C)C (centres undefined)	inactive	–
CCOP(O)OCC	inactive	–
O=C(O)CC(Cl)C(=O)O (centres undefined)	inactive	–
NCC(CC(=O)O)c1ccc(Cl)cc1 (centres undefined)	–	7.97% [at 0.29 µM]
CCC(C)(NC(=O)c1cc(Cl)c(C)c(Cl)c1)C(=O)CCl (centres undefined)	19.6 µM (active)	–
N#C/C(N)=C(/N)C#N	inactive	–
BrCCCCBr	inactive	–
Cn1sc(Cl)cc1=O	inactive	–
C=CC(=O)NCNC(=O)C=C	inactive	–
S=C=NCc1ccccc1	44.1 µM (active)	–
C=CCN1CC[C@]23c4c5ccc(O)c4O[C@H]2C(=O)CC[C@@]3(O)[C@H]1C5	inactive	–
COC(C)(C)CCC[C@H](C)C/C=C/C(C)=C/C(=O)OC(C)C	inactive	–
CC(C)(OO)c1ccccc1	inactive	–
CC(=O)C(C)(C)C	inactive	–
O=C(NCc1cccnc1)Nc1ccc([N+](=O)[O-])cc1	49 µM (active)	–
Cc1ccc(N)cc1C	inactive	–
